Laboratory results published in PubChem BioAssay (EPA / NIEHS).
Where “and” joins values, the source holds several entries; their conditions need not be identical. Equal entries are not always repeated. Some compounds were tested as several samples or in several runs, with calls that do not always agree. Calls of active or inactive are those of the source. The calls were made as follows: active = hit-call score of the fitted dose curve at least 0.9, where 1 is the maximum; inactive = score below 0.9.

experiment: BSK_SAg_Proliferation: Cell Proliferation Assessment in the BioMAP Diversity Plus: SAg Assay (AID 2283095); details: primary human HUVEC with PBMC;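 also: relative cell number as total protein by SRB absorbance in sub-confluent culture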
How it was run: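 A human primary co-culture of umbilical vein endothelium and blood mononuclear cells receives compound; relative cell number is quantified at 96 h by SRB staining and 560 nm absorbance, with DMSO-referenced bidirectional curve fitting.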

Row | SMILES | AC50 | outcome
1 | O=c1c(-c2ccc(O)cc2)coc2cc(O)ccc12 | 20 µM (active) | –
2 | Cc1oc(-c2ccccc2)nc1CCOc1ccc(C[C@H](Nc2ccccc2C(=O)c2ccccc2)C(=O)O)cc1 | 19.3 µM (active) | –
3 | N#C[C@@H]1CC(F)(F)CN1C(=O)CNC1CC2CCC(C1)N2c1ncccn1 (some centres undefined) | 9.88 µM (active) | –
4 | OCCC(F)(F)C(F)(F)C(F)(F)C(F)(F)C(F)(F)C(F)(F)F | 49.8 µM (active) and 50.9 µM (active) | inactive
5 | c1ccc2c(c1)ccc1ccccc12 | – | inactive

experiment: BSK_SAg_SRB: Viability Assessment in the BioMAP Diversity Plus: SAg Assay (AID 2283096); details: primary human HUVEC with PBMC;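 also: cells read one day after compound addition; hits may be either gain or loss of signal compared with DMSO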
How it was run: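 This overt-cytotoxicity endpoint quantifies protein in human endothelial/PBMC co-cultures at 24 h using SRB absorbance (560 nm) after trichloroacetic acid fixation. Values reflect signal change from the DMSO negative control, fitted bidirectionally.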

Row | SMILES | outcome | AC50
6 | CC(C)(C)CC(C)(C)c1ccc(O)c(-n2nc3ccccc3n2)c1 | inactive | –
7 | OCCC(F)(F)C(F)(F)C(F)(F)C(F)(F)C(F)(F)C(F)(F)C(F)(F)C(F)(F)F | inactive | 17.2 µM (active) and 21.1 µM (active)
8 | CCCCC(CC)COC(=O)CCCCC(=O)OCC(CC)CCCC (centres undefined) | inactive | –
9 | CC(C)(C)c1cccc(C(C)(C)C)c1O | inactive | –
10 | CCCCCCCCCCCCN1CCCC1=O | – | 30.9 µM (active)
11 | CC(O)CO (centres undefined) | inactive | –
12 | COc1ccc([N+](=O)[O-])cc1N | inactive | –
13 | CC(=O)CC(C)(C)O | inactive | –
14 | CCCCCCCCOC(=O)CCCCCCCCC(=O)OCCCCCCCC | inactive | –
15 | NCC(F)(F)C(F)(F)C(F)(F)C(F)(F)C(F)(F)C(F)(F)C(F)(F)F | inactive | –
16 | c1ccc2cc3c(ccc4ccccc43)cc2c1 | inactive | –
17 | C[C@@H]1C[C@H]2[C@@H]3CCC4=CC(=O)C=C[C@]4(C)[C@@]3(F)[C@@H](O)C[C@]2(C)[C@@]1(O)C(=O)COP(=O)(O)O | inactive | –
